According to PubChem BioAssay:
Activity calls are given as the source filed them.

Key:
[1] = binders of probe aFSTL3 on microarray, primary screen, stem cell growth factor project, biochemical, small-molecule microarray, fluorescence 635/667 (AID 1064); conditions: higher = more signal;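 also: measures binding of the biotinylated anti-FSTL3 antibody to printed compounds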
[2] = binders from COS7 lysate, DM2A8 probe, primary screen, torsin A project, cell lysate, small-molecule microarray, fluorescence 635/667 (AID 1065); conditions: higher = more signal, COS7 lysate expressing mutant human TOR1A
[3] = binders of probe aFGF2 on microarray, primary screen, stem cell growth factor project, biochemical, small-molecule microarray, fluorescence 635/667 (AID 1067); conditions: higher = more signal;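 also: measures binding of biotinylated aFGF2 protein to printed compounds on slides; z-score merges feature fluorescence and signal-to-noise across triplicate slides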
[4] = binders of probe aFGF10 on microarray, primary screen, stem cell growth factor project, biochemical, small-molecule microarray, fluorescence 635/667 (AID 1071); conditions: higher = more signal;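 also: score merges 667 nm spot intensity and signal to noise from triplicate slides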
[5] = target: Neurogenic locus notch homolog protein 2 (Homo sapiens) (UniProt Q04721); experiment: Notch2 binders on small-molecule microarrays, primary screen, biochemical, small-molecule microarray, 635 nm fluorescence, stem cell growth factors (AID 1073); conditions: Notch2 binding, higher = more signal
[6] = target: Pro-neuregulin-1, membrane-bound isoform (Homo sapiens) (UniProt Q02297); experiment: NRG1 binders on small-molecule microarrays, primary screen, psychiatric disease protein project, biochemical, small-molecule microarray, fluorescence 635/667 (AID 1075); conditions: NRG1 binding, 635 nm fluorescence, higher = more signal;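 also: score combines 667 nm spot fluorescence with signal to noise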
[7] = system: Neuregulin-1 EGF-like domain; experiment: binders of neuregulin-1 EGF-like domain, primary screen, biochemical, small-molecule microarray, 635 nm fluorescence (AID 1081); conditions: small-molecule microarray binding, higher = more signal;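 also: binding of the protein to compounds printed on small-molecule microarray slides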
[8] = FRG1 promoter luciferase signal modulators, primary screen, FRG1 inhibition for FSHD, cell-based, C2C12 myotubes, firefly/Renilla luciferase, luminescence (AID 1084); conditions: higher = more signal, called active from +8 up or from −8 down
[9] = binders of probe aFST on microarray, primary screen, stem cell growth factor project, biochemical, small-molecule microarray, fluorescence 635/667 (AID 1086); conditions: higher = more signal;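 also: score merges 667 nm fluorescence with signal-to-noise of each printed compound spot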
[10] = binders of probe aHhip on microarray, primary screen, stem cell growth factor project, biochemical, small-molecule microarray, fluorescence 635/667 (AID 1087); conditions: higher = more signal;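 also: score merges spot fluorescence at 667nm with spot signal to noise ratio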
[11] = system: PRMT1 (protein arginine N-methyltransferase 1); experiment: PRMT1 binders on small-molecule microarrays, primary screen, biochemical, small-molecule microarray, 635 nm fluorescence (AID 1088); conditions: small-molecule microarray binding, higher = more signal;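 also: binding of Prmt1 protein to compounds spotted on small-molecule microarray slides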
[12] = yeast growth modulation, basal conditions, primary screen, YJM789 clinical isolate, OD600, 24 h (AID 1089);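 also: growth of clinical yeast isolate S. cerevisiae YJM 789 seeded 1000 cells per well; test concentration not given here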; conditions: S. cerevisiae YJM789 growth, higher = more signal, called active from +8 up or from −8 down
[13] = fission yeast growth modulation, primary screen, strain 972, OD600, 24 h, no modulator (AID 1090);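 also: basal condition with compound alone and no growth modifier present; test concentration not given here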; conditions: S. pombe 972 growth, higher = more signal, called active from +8 up or from −8 down
[14] = S. cerevisiae growth modulation with rapamycin, primary screen, strain BY4716, OD600, 96 h (AID 1091); conditions: higher = more signal, called active from +8 up or from −8 down; also: test concentration not given here
[15] = target: Torsin-1A-interacting protein 2 (Homo sapiens) (UniProt Q8NFQ8); experiment: LULL1 binders on small-molecule microarray, primary screen, cell lysate, human LULL1 lysate, 635/667 nm fluorescence (AID 1092); conditions: hLULL1 lysate binding, 635 nm fluorescence, higher = more signal;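 also: probe is lysate of COS7 cells overexpressing human LULL1; score merges per-feature 667 nm fluorescence with signal-to-noise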
[16] = E. coli growth modulation, two-sided OD650, primary screen, E. coli filamentation project, strain DRC41, 24 h (AID 1093); conditions: OD650, 24 h, higher = more signal, called active from +8 up or from −8 down;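 also: MC1000 strain lacking acrAB efflux and sulA so SOS filamentation is blocked; test concentration not given here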
[17] = small-molecule microarray binders of probe aLefty2, primary screen, biochemical, biotinylated probe, 635/667 nm fluorescence (AID 1094); conditions: higher = more signal;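 also: score merges spot fluorescence near 667 nm with spot signal-to-noise ratio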
[18] = system: Noggin (protein binding on small-molecule microarray); experiment: Noggin binders on small-molecule microarray, primary screen, biochemical, 635/667 nm fluorescence (AID 1095); conditions: 635 nm fluorescence, higher = more signal;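 also: score merges 667 nm feature fluorescence with signal to noise over triplicate slides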
[19] = target: Neurogenic locus notch homolog protein 3 (Homo sapiens) (UniProt Q9UM47); experiment: NOTCH3 binders on small-molecule microarray, primary screen, biochemical, 635/667 nm fluorescence (AID 1096); conditions: NOTCH3 binding, 635 nm fluorescence, higher = more signal
[20] = small-molecule microarray binders of probe aEGFR, primary screen, biochemical, biotinylated probe, 635/667 nm fluorescence (AID 1097); conditions: higher = more signal;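 also: probe is a biotinylated anti-EGFR antibody binding compounds printed on slides; score combines fluorescence near 667 nm and signal to noise of each spot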

Chain of Pro-neuregulin-1, membrane-bound isoform (Homo sapiens) (Q02297 whole entry, looked up, the tested form may be a part, canonical isoform): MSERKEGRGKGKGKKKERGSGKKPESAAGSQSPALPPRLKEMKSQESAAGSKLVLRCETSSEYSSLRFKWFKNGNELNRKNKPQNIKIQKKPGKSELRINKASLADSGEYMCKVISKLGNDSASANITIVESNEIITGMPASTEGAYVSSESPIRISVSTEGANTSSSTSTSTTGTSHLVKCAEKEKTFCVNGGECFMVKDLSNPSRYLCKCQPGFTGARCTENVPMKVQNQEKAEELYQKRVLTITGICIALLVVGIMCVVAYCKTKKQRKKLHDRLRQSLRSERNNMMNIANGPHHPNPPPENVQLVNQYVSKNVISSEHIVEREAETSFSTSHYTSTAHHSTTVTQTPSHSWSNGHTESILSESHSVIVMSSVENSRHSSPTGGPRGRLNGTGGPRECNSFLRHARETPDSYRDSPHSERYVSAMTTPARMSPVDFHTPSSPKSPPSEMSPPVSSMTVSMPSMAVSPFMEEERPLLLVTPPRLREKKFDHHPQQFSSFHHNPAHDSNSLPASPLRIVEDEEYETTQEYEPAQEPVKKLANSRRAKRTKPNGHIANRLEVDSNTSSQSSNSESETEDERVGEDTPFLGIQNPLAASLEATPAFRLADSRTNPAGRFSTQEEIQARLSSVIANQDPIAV
Chain of Neurogenic locus notch homolog protein 3 (Homo sapiens) (Q9UM47 whole entry, looked up): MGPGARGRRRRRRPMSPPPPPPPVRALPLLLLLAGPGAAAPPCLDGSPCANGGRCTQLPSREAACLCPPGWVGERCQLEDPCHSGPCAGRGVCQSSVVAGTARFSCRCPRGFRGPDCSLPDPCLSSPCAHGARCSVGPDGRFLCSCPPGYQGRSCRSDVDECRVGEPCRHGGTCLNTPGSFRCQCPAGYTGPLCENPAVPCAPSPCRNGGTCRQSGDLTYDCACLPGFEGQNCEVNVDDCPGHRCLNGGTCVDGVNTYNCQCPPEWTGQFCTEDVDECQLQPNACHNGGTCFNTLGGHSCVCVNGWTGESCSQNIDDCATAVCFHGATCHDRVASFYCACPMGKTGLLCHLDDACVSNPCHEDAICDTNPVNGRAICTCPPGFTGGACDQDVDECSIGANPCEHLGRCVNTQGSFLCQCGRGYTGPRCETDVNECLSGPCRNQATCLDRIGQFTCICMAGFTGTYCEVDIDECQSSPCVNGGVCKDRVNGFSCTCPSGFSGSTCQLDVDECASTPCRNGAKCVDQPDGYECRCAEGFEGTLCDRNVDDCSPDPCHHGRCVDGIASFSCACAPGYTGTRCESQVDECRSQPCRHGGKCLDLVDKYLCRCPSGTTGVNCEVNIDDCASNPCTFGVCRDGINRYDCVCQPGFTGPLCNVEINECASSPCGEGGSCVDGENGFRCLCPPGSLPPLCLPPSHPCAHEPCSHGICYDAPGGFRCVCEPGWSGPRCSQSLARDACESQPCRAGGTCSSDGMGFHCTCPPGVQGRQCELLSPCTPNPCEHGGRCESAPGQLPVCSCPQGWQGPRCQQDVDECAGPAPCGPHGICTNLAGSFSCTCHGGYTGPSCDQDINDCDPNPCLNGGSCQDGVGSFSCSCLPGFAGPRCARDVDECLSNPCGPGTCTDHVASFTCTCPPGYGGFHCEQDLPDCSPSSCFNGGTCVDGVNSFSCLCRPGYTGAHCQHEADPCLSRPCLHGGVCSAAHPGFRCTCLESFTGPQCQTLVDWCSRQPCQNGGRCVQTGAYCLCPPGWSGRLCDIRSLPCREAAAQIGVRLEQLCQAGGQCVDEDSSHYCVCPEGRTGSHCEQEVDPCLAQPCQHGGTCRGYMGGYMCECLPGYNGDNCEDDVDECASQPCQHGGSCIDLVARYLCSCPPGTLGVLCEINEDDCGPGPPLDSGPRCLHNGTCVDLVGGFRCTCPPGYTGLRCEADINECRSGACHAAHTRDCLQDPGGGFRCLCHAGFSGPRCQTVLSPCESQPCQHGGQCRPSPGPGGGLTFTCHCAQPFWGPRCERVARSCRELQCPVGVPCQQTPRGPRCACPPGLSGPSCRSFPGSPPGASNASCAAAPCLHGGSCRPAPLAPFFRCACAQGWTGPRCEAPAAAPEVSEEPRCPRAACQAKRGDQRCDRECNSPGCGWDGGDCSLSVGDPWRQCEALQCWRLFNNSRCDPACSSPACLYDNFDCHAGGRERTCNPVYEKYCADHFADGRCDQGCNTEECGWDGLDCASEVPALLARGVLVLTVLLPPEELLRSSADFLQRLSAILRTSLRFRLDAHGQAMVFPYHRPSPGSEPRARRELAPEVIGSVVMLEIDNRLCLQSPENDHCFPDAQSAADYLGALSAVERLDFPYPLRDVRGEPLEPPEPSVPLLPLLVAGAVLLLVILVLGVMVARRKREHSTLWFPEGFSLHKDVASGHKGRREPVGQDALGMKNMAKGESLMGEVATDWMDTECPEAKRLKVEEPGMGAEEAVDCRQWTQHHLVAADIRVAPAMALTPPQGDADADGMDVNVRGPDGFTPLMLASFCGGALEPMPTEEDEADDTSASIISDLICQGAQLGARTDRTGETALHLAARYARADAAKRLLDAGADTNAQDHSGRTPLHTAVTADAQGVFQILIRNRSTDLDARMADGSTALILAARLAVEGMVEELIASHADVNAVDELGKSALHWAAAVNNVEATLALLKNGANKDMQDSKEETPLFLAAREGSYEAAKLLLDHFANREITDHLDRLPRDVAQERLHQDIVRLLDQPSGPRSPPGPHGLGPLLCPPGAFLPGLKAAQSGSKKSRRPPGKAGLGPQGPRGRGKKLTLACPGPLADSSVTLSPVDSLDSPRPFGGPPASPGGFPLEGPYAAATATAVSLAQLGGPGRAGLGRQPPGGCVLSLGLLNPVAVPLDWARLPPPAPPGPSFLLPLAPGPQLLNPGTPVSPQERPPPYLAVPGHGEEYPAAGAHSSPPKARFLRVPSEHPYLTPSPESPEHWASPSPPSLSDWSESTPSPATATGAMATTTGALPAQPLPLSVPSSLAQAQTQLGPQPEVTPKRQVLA
Chain of Torsin-1A-interacting protein 2 (Homo sapiens) (Q8NFQ8 whole entry, looked up): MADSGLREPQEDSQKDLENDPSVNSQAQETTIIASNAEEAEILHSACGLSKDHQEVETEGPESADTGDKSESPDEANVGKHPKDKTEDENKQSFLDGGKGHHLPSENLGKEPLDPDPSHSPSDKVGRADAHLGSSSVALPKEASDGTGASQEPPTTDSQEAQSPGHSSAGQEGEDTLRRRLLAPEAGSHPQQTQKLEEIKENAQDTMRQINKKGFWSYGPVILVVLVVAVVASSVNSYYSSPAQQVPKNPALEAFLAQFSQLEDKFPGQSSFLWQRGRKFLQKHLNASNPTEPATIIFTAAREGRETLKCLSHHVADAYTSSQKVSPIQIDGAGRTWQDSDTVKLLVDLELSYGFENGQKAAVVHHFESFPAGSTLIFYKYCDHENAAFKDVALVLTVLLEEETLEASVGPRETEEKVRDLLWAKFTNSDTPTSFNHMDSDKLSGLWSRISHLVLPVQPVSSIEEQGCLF

## C=CCC(OC(C)=O)[C@@H]1[C@@H](N(Cc2cc3ccccc3o2)C(=O)c2ccc(-c3ccccc3)cc2)c2cc(OCCCO)ccc2N1C(=O)c1ccc(-c2ccccc2)cc1 (stereo not given in full)
[1]
  composite z-score: 0.218
[2]
  composite z-score: -0.352
[3]
  composite z-score: -0.0985
[4]
  composite z-score: 0.0925
[5]
  composite z-score: 0.11
[6]
  composite z-score: -0.196
[7]
  composite z-score: -0.714
[8]
  z-score: -1.24 (inactive)
[9]
  composite z-score: 0.105
[10]
  composite z-score: -0.0994
[11]
  composite z-score: -0.527
[12]
  z-score: 1.13 (inactive)
[13]
  z-score: 0.0977 (inactive)
[14]
  z-score: 1.38 (inactive)
[15]
  composite z-score: 0.94
[16]
  z-score: 1.95 (inactive)
[17]
  composite z-score: 0.0711
[18]
  composite z-score: -0.397
[19]
  composite z-score: -0.402
[20]
  composite z-score: -0.0444

## CC(C)C[C@@H]1NC(=O)[C@@]23C(=O)N[C@@H](Cc4ccccc4)C2[C@H](C)[C@@]2(C)O[C@H]2C3/C=C/CC/C=C/CNC(=O)[C@@H](C)NC1=O (stereo not given in full)
[1]
  composite z-score: -0.574
[2]
  composite z-score: 0.408
[3]
  composite z-score: -0.178
[4]
  composite z-score: 0.408
[5]
  composite z-score: 0.578
[6]
  composite z-score: -0.418
[7]
  composite z-score: 0.635
[8]
  z-score: -1.05 (inactive)
[9]
  composite z-score: 0.17
[10]
  composite z-score: 0.21
[11]
  composite z-score: 0.118
[12]
  z-score: 0.395 (inactive)
[13]
  z-score: -0.619 (inactive)
[14]
  z-score: -0.697 (inactive)
[15]
  composite z-score: -0.664
[16]
  z-score: 2.82 (inactive)
[17]
  composite z-score: -0.19
[18]
  composite z-score: 1.28
[19]
  composite z-score: 0.71
[20]
  composite z-score: -0.162

## O=C(NCc1ccccc1)[C@@H]1c2ccccc2C(=O)N(Cc2ccccc2Cl)[C@H]1c1ccc(CO)cc1
[1]
  composite z-score: 0.389
[2]
  composite z-score: 0.658
[3]
  composite z-score: 0.0139
[4]
  composite z-score: 0.124
[5]
  composite z-score: 1.21
[6]
  composite z-score: 0.887
[7]
  composite z-score: 1.25
[8]
  z-score: -2.93 (inactive)
[9]
  composite z-score: 0.893
[10]
  composite z-score: 0.0623
[11]
  composite z-score: 1.41
[12]
  z-score: -0.21 (inactive)
[13]
  z-score: -1.82 (inactive)
[14]
  z-score: -1.49 (inactive)
[15]
  composite z-score: 2.69
[16]
  z-score: 2.1 (inactive)
[17]
  composite z-score: 0.054
[18]
  composite z-score: 1.17
[19]
  composite z-score: 1.05
[20]
  composite z-score: 0.103

## O=c1n(-c2ccccc2)c(=O)n2n1CC(COc1ccccc1)=C1[C@@H](CCc3ccccc3)OB(O)C[C@@H]12
[1]
  composite z-score: -0.62
[2]
  composite z-score: -0.128
[3]
  composite z-score: -0.031
[4]
  composite z-score: 0.96
[5]
  composite z-score: 0.893
[6]
  composite z-score: 0.97
[7]
  composite z-score: 0.706
[8]
  z-score: -4.24 (inactive)
[9]
  composite z-score: 0.642
[10]
  composite z-score: 0.0524
[11]
  composite z-score: 1.42
[12]
  z-score: 0.173 (inactive)
[13]
  z-score: -3.03 (inactive)
[14]
  z-score: -1.44 (inactive)
[15]
  composite z-score: 1.39
[16]
  z-score: 1.92 (inactive)
[17]
  composite z-score: -0.133
[18]
  composite z-score: 0.814
[19]
  composite z-score: 1.03
[20]
  composite z-score: 0.0209

## CC(C)(C)OC(=O)CC[C@@]1(C(=O)N2CCOCC2)N=C(c2ccc(OCCCO)cc2)O[C@@H]1c1ccccc1
[1]
  composite z-score: 1.19
[2]
  composite z-score: 0.426
[3]
  composite z-score: 0.088
[4]
  composite z-score: 0.435
[5]
  composite z-score: 1.07
[6]
  composite z-score: 2.16
[7]
  composite z-score: 1.36
[8]
  z-score: -1.79 (inactive)
[9]
  composite z-score: 0.517
[10]
  composite z-score: 0.28
[11]
  composite z-score: 1.58
[12]
  z-score: 0.153 (inactive)
[13]
  z-score: -0.0631 (inactive)
[14]
  z-score: 0.248 (inactive)
[15]
  composite z-score: 3.95
[16]
  z-score: 1.32 (inactive)
[17]
  composite z-score: 0.32
[18]
  composite z-score: 0.743
[19]
  composite z-score: 0.274
[20]
  composite z-score: 0.233
